Hits are enriched below; roughly 2.1% of the tested compounds scored in any of these assays.
EWS-Fli inh = inhibitors of EWS/Fli oncoprotein transcriptional activity. AID 651661. 350,000 compounds, 0.67% hits. inhibition, % at 12.6 µM. A673 NR0B1-luciferase reporter, viability-normalised;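 active = mean inhibition of at least 50% after viability correction, with every replicate also passing that limit; inconclusive = mean reaches 50% but only one of two replicates passes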;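 also: firefly luciferase signal divided by Alamar Blue viability fluorescence both relative to DMSO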
PAX8 reporter = lowers PAX8-driven luciferase in RMG-I cells; RMG-I TPO-luciferase reporter, SteadyGlo, 24 h; inhibition, % at 12.6 µM; 360,000 compounds, 1.2% hits; AID 652154;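 active = mean replicate inhibition at least 60% with every replicate also reaching 60%; inconclusive = only one of the two criteria is met; inactive = mean below 60% and not all replicates reaching 60%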;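 also: luciferase light reporting Pax8 driven TPO promoter activity; plate controls were median of neutral control wells for no effect and mitoxantrone controls for full effect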
HIF-2a block = inhibitors of HIF-2a | 786-0 RCC cells HIF-2a reporter, luciferase luminescence, overnight | 360,000 compounds, 0.72% hits | AID 624352 | inhibition, % at 18.8 µM;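 active = inhibition of the luminescence signal of 40% or more relative to plate controls, in a single-dose primary screen at 18.75 µM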
CF NFkB block = inhibitors of cystic fibrosis induced NF-kB. 360,000 compounds, 0.86% hits. KKLEB NF-kB-GFP reporter, PAF-induced, GFP fluorescence overnight. inhibition, % at 5 µM;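 active = at least 50% inhibition at 5 µM, scaled per plate between neutral and stimulator controls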;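 also: PAF is a Pseudomonas aeruginosa culture filtrate used as stimulus; plate controls were PAF-stimulated DMSO wells for no effect and unstimulated DMSO wells for full effect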
KKLEB cytotox = CF airway cell cytotoxicity counter-screen. 360,000 compounds, 0.36% hits. activity change (cytotoxicity), % at 5 µM. AID 602141. KKLEB CF airway cells viability, ATPlite luminescence, overnight; stronger effect = lower value; cells stimulated with P. aeruginosa culture filtrate;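 active = corrected activity change at or below -50% at 5 µM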
CF NFkB inh conf = confirmation of cystic fibrosis induced NF-kB inhibitors | shares compounds with CF NFkB block | KKLEB CF airway cells, PAF-induced NF-kB-GFP fluorescence, overnight | inhibition, % at 5 µM | 1,300 compounds, 64% hits; in the data active = inhibition above about 40%;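 also: stimulus PAF is a Pseudomonas aeruginosa filtrate and not platelet activating factor; plate controls were DMSO wells with stimulus for no effect and unstimulated DMSO wells for full effect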
Numbers without * were called inactive; ? = inconclusive; nt = no result shown.

SMILES | EWS-Fli inh | PAX8 reporter | HIF-2a block | CF NFkB block | KKLEB cytotox | CF NFkB inh conf
C[N+]1=C(/C=C/Nc2ccccc2Cl)C(C)(C)c2ccccc21 | nt | nt | 2.1 | -34.7 | -4.1 | nt
COc1cccc(CN2CC3(CN(C(C)=O)C3)c3c(n(C)c4cc(OC)ccc34)[C@@H]2CO)c1 | -2.5 | nt | nt | nt | nt | nt
CCCN(C)C[C@H]1Oc2cc(-c3cccc(F)c3)ccc2S(=O)(=O)N([C@@H](C)CO)C[C@H]1C | 4.4 | -9.5 | nt | nt | nt | nt
COc1cc(CN(C)c2ccc(S(=O)(=O)N3CCCC3)cn2)ccc1OC(F)F | 6.7 | nt | 11.2 | 54.3* | -13.2 | 54.6*
Cc1noc(C)c1S(=O)(=O)Nc1ccc2c(c1)CC(=O)N([C@H](C)CO)C[C@H](C)[C@@H](CN(C)C(=O)Nc1ccc(C(F)(F)F)cc1)O2 | 14.5 | 1.4 | nt | nt | nt | nt
CC1(C)Cc2c(ccc3ccccc23)C(=O)N1 | nt | nt | -58.8 | 68.7* | -6.3 | 78.4*
C[C@]12CCC(O)CC1CCC1C2CC[C@]2(C)C(c3cc(C(F)(F)F)n[nH]3)CCC12 (stereo not given in full) | 10.9 | 5.0 | 35.8 | 56.5* | -36.9 | 71.4*
COc1ccccc1NS(=O)(=O)c1ccc(-c2cnc(C3CC3)o2)cc1 | nt | 41.3 | 21.7 | 54.1* | -26.5 | 70.5*
COc1ccc(NS(=O)(=O)c2ccc(-c3cnc(C4CC4)o3)cc2)cc1OC | ? | 56.9 | 28.2 | 20.8 | -3.4 | nt
CCCN1C[C@H](C)[C@@H](OC)CN(C)C(=O)c2cc(NC(=O)c3cccc(OC)c3)ccc2OC[C@H]1C | 1.8 | nt | nt | nt | nt | nt
C[C@@H]1CN([C@H](C)CO)C(=O)c2cc(NC(=O)CCCCCC(=O)Nc3ccccc3N)ccc2O[C@H]1CN(C)C(=O)Nc1ccc2c(c1)OCO2 | 8.4 | -39.6 | nt | nt | nt | nt
COCCCN=C1NN=C(c2cc(C)n(Cc3ccccc3Cl)c2C)CS1 | 45.9 | -0.9 | -76.4 | 53.5* | -13.5 | 60.4*
C=CCSc1nc2ccccc2n1C(=O)/C=C/c1ccc(OC)c(OC)c1 | ? | nt | -34.6 | 91.9* | -41.8 | 103.4*
COc1ccc(C(=O)N2C[C@H]3[C@@H](c4ccccc42)[C@H](CO)N3Cc2ccc3c(c2)OCO3)cc1 | 5.5 | 21.3 | nt | nt | nt | nt
CC(C)(C)c1ccc(C(=O)O/N=C(\N)Cc2cccs2)cc1 | -65.1 | -51.2 | -62.8 | 61.2* | -21.3 | 17.8
Cc1ccc(-c2ccc(CN3C(C(C)C)C(=O)N(Cc4cn(Cc5ccco5)nn4)CCS3(=O)=O)cc2)cc1 (stereo not given) | 1.5 | 16.6 | 25.9 | 68.7* | -20.1 | 39.1
CCOc1ccc(OCC)c(NC(=O)c2nnn(CC(=O)Nc3cc(C)cc(C)c3)c2N)c1 | 30.3 | 8.7 | -0.6 | 50.4* | -33.3 | 37.1
COc1cc(OC)cc(-c2c(C#Cc3ccsc3)c3cc(-c4cccc5[nH]cc(C=O)c45)ccc3n2C)c1 | 7.1 | 31.2 | -41.5 | 73.2* | -13.8 | -33.2
C=C1C(=O)O[C@@H]2[C@H]3O[C@]3(C)CC/C=C(\C)CC[C@@H]12 | 1.6 | 101.1* | 19.4 | 69.0* | 23.4 | 77.2*
O=C(NCCN1C(=O)S/C(=C\c2ccc(Cl)c(Cl)c2)C1=O)c1cnccn1 | nt | -15.0 | 5.4 | 12.3 | -0.4 | nt
C[C@H](CO)N1C[C@H](C)[C@@H](CN(C)Cc2ccccn2)Oc2ncc(C#CC3(O)CCCC3)cc2C1=O | 4.8 | -3.7 | nt | nt | nt | nt
CCCCCCc1cc2cc(S(=O)(=O)c3ccc(F)cc3)c(=O)oc2cc1O | 5.9 | -41.9 | 5.0 | 51.2* | -36.2 | 77.7*
O=[N+]([O-])c1cc(S(=O)(=O)NCCN2CCOCC2)ccc1Sc1nnnn1-c1ccccc1 | 13.1 | 58.9 | 10.7 | 73.0* | -3.2 | 19.3
O=[N+]([O-])c1ccc2ncnc(N3CCN(Cc4ccc5c(c4)OCO5)CC3)c2c1 | 0.3 | -11.1 | 11.1 | 68.5* | 10.4 | 84.8*
C[C@H]1CN([C@@H](C)CO)C(=O)c2cccc(NS(=O)(=O)c3cn(C)cn3)c2O[C@@H]1CN(C)C(=O)Nc1cccc2ccccc12 | 39.5 | nt | nt | nt | nt | nt
SMILES | EWS-Fli inh | PAX8 reporter | HIF-2a block | CF NFkB block | KKLEB cytotox | CF NFkB inh conf
CCCNC(=O)C[C@@H]1C[C@H]2c3cc(NC(=O)C4CCC4)ccc3O[C@H]2[C@H](CO)O1 | 1.7 | -2.7 | nt | nt | nt | nt
C[C@@H]1CCCCO[C@H](CN(C)C(=O)Cc2ccccc2)[C@@H](C)CN([C@@H](C)CO)C(=O)c2cc(NS(=O)(=O)c3ccc(F)cc3)ccc2O1 | 18.8 | 5.8 | nt | nt | nt | nt
CCOc1cccc(-c2nnc3sc(C4CCCCC4)nn23)c1 | nt | nt | -26.1 | 66.1* | -10.8 | 84.6*
Cc1ccccc1Cn1ccc(NC(=O)c2nn(C)cc2[N+](=O)[O-])n1 | nt | 72.4* | 2.1 | 60.3* | -8.9 | -78.1
COc1ccc(S(=O)(=O)N(C)C[C@@H]2Oc3ccc(NS(=O)(=O)c4cccs4)cc3CC(=O)N([C@H](C)CO)C[C@@H]2C)cc1 | -5.5 | nt | nt | nt | nt | nt
CN(C)CCCN(C(=O)CCOc1ccccc1)c1nc2c(F)cccc2s1 | 14.8 | 87.4* | 23.5 | 84.6* | -27.0 | 60.5*
C[C@H]1CCC[C@]2(C)C[C@H]3OC(=O)C(CN4CCCCCC4)[C@H]3C=C12 (stereo not given in full) | 7.6 | ? | -5.0 | 74.2* | -21.7 | 39.7
COc1ccc(/C=C2\SC(=S)N(CCCC(=O)Nc3cc(C)on3)C2=O)cc1OC | 10.8 | -4.8 | 17.1 | -12.0 | -3.3 | nt
O=[N+]([O-])c1ccc2nc(-[n+]3c(-c4ccccc4)cc(-c4ccccc4)cc3-c3ccccc3)[nH]c2c1 | nt | nt | 16.1 | 23.3 | -16.6 | nt
Cc1cc(N2C(=O)C(O)=C(C(=O)c3ccc(C)o3)C2c2cccc(Oc3ccccc3)c2)no1 (stereo not given) | nt | -10.5 | 3.6 | 51.1* | 5.7 | 64.4*
O=C(NC[C@@H]1CC[C@@H]2[C@@H](CN2Cc2nccs2)O1)C1CCC1 | 2.5 | -33.5 | nt | nt | nt | nt
O=S(=O)(N[C@H]1CC[C@H](CCn2cc(-c3cccnc3)nn2)O[C@H]1CO)c1ccc(Cl)cc1 | 9.9 | -0.7 | nt | nt | nt | nt
CC(C)(C)[S@](=O)N1Cc2cc(C(=O)NC3CCCCC3)nc(-c3cccc(Br)c3)c2[C@@H]1CCO | 5.3 | -3.6 | nt | nt | nt | nt
COc1ccc(N(Cc2cc(=O)[nH]c3ccccc23)C(=O)CCl)cc1 | 65.8* | -0.3 | 1.5 | 74.7* | -32.8 | 70.6*
COc1ccc(C(C(=O)NCC2CCCO2)N(Cc2cccs2)C(=O)c2snc(C(N)=O)c2N)cc1 (stereo not given) | 9.8 | 51.5 | 2.5 | 54.4* | -27.9 | 50.3*
CN(C(=O)COC(=O)c1nc(Cl)c(Cl)c(Cl)c1Cl)C1CCS(=O)(=O)C1 (stereo not given) | 24.8 | 3.8 | 39.9 | 78.9* | -45.6 | -15.6
O=C(Nc1ccc2c(c1)OCCO2)c1ccccn1 | 29.7 | 19.8 | -69.6 | 11.4 | -11.5 | nt
Cc1cc2ccccn2c1C(=O)c1ccc(NN)c([N+](=O)[O-])c1 | 10.0 | 18.4 | 3.8 | 55.8* | -8.0 | 10.4
CCOc1ccc(NCc2cc3c(C(C)(C)C)nn(-c4ccccc4)c3[nH]c2=O)cc1 | 0.3 | nt | 13.9 | 55.4* | 31.7 | 72.9*
COc1ccc(NC(=O)Nc2ccc3c(c2)[C@@H]2C[C@@H](CC(=O)NCCc4ccccc4)O[C@H](CO)[C@@H]2O3)cc1 | 1.1 | 9.1 | nt | nt | nt | nt
